PNC inhibitor: perinucleolar compartment assembly inhibition | PC3M PTB-GFP, PNC prevalence imaging, 16 h; hits give low values | activity change (PNC), negative = inhibition, % at 10 µM | hit rate 3.1% among 140,000 | AID 2417;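 active means readout at or below -70, meaning at least 70% loss of cells showing the perinucleolar compartment, a nuclear body marking cancer cells; inconclusive means readout between -30 and a set limit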;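 further: plate controls were DMSO wells for no effect and camptothecin positive control wells for full effect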
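Read-out is percentage of cells bearing a perinucleolar compartment, from automated 20x imaging of fixed, Hoechst-stained PC3M PTB-GFP cells. Cells were seeded 4 h, then exposed 16 h to compound (23 nl of library stock) in duplicate plates.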
HPGD block: blocks human HPGD enzyme activity; P15428; purified HPGD, NADH fluorescence kinetic, PGE2 substrate; Potency, µM, for inactives: at the top dose activity change, negative = inhibition, hits mostly inhibitors; hit rate 4.3% among 150,000; AID 894; further: potency means the concentration at half of the fitted maximal effect
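NADH formation kinetics: reaction with 30 uM PGE2 and 1 mM NAD+ (final), 20 nM enzyme, Tris-HCl pH 8 with Tween 20, after 15 min compound preincubation at room temperature. Fluorescence change, last versus first of five reads.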
ALDH1A1 inh: blocks purified human ALDH1A1 activity. P00352. Purified ALDH1A1, NADH fluorescence, propionaldehyde substrate. Potency, µM (top dose mostly 75.3 µM), without a hit: at the top dose activity, negative = inhibition, actives largely listed as inhibitors. hit rate 7.3% among 220,000;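 further: potency means the concentration at half of the fitted maximal effect; plate controls were no enzyme wells and a reference inhibitor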
Target sequence (P00352 whole entry, looked up): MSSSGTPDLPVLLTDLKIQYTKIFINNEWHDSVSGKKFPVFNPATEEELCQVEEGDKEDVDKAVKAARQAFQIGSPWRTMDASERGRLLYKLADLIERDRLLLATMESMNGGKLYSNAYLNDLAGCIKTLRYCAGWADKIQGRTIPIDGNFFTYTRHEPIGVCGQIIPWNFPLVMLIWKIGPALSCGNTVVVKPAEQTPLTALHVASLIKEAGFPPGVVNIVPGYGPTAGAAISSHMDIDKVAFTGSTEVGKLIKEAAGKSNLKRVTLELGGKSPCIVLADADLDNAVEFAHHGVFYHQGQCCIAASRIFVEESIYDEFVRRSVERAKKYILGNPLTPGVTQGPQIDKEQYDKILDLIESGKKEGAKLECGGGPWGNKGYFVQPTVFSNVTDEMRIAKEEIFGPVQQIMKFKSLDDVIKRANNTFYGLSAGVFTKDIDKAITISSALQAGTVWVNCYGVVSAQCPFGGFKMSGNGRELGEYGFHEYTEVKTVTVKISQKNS
Active calls of the source: *; [ ] = dose if it differs, or a comment. This is a sample that favours compounds with a hit; in the whole collection about 11% have one here. Unless noted, the call rests on the fitted dose curve; in most records, active means well fitted inhibition curve with a large enough effect (not every such curve was filed as active); inconclusive means small, poorly fitted or top-dose-only effect, or another doubt; inactive means no such curve, though single readings can be large or run the other way. Unless noted, on the % scale 0 is the no-effect control and ±100 the full control effect.

What do the screens show for `CC(CCC(=O)O)C1CCC2C3C(O)C[C@@H]4CC(O)CC[C@@]4(C)C3CC(O)[C@]12C` (some centres not stated)?
HPGD block: 2%; ALDH1A1 inh: 0%

How did COc1ccc(S(=O)(=O)NCc2cccs2)cc1 do in these assays?
PNC inhibitor: 37; HPGD block: -19%; ALDH1A1 inh: 10µM*

Results for COc1ccc(-c2cc(=O)c3c(O)cc(O)c(-c4cc(-c5cc(=O)c6c(O)cc(O)cc6o5)ccc4OC)c3o2)cc1 ?
HPGD block: -19%; ALDH1A1 inh: -8%

What do the screens show for `CCOc1cc(C2Nc3cccc4cccc(c34)N2)ccc1O`?
PNC inhibitor: 16; HPGD block: -26%; ALDH1A1 inh: 20µM*

What do the screens show for `CC1CCN(C(=O)CSc2nc3ccccc3s2)CC1`?
PNC inhibitor: 12; HPGD block: 14µM*; ALDH1A1 inh: inconclusive

What do the screens show for `O=C(/C=C/c1cccc(Cl)c1)Nc1ncccn1`?
PNC inhibitor: 66; HPGD block: -16%; ALDH1A1 inh: -6%

How did O=C(NN=C(Cc1ccccc1)Cc1ccccc1)C1CC1 do in these assays?
ALDH1A1 inh: 4%

How did CCN(CC)c1ccc(NC(=O)CN2CCN(CC(=O)Nc3ccc(F)cc3)CC2)cc1 do in these assays?
PNC inhibitor: 9; HPGD block: 1%; ALDH1A1 inh: -6%

How did COc1ccc(N2CCN(C(=O)CN(c3ccccc3)S(C)(=O)=O)CC2)cc1 do in these assays?
PNC inhibitor: inconclusive; HPGD block: 5%; ALDH1A1 inh: -1%

What do the screens show for `CN(C)C(=S)Nc1nc2ccccc2s1`?
ALDH1A1 inh: 7.9µM*

Results for O=C(N/N=C/c1cccc(Oc2ccccc2)c1)c1ccccc1Br ?
PNC inhibitor: -20; HPGD block: -10%; ALDH1A1 inh: -10%

What do the screens show for `O=C(Nc1ccc2c(c1)OCCO2)C1CCN(C(=O)c2ccc([N+](=O)[O-])cc2)CC1`?
ALDH1A1 inh: -6%

Results for O=C(Nc1ccncc1)C1CCN(S(=O)(=O)c2cccs2)CC1 ?
ALDH1A1 inh: 2%

What do the screens show for `CC(=O)N[C@@H](C(=O)O)C(C)(C)SN=O`?
HPGD block: -15%; ALDH1A1 inh: -12%

What do the screens show for `S=C(NCc1ccncc1)NC1CCCCC1`?
ALDH1A1 inh: 4%

Results for COc1ccc(C(C(=O)NCC2CCCO2)N(C(=O)CNC(=O)c2cccs2)c2ccc(C(C)=O)cc2)cc1OC (configuration not stated) ?
ALDH1A1 inh: 5%

Results for Cc1ccc(/C=C/C(=O)O)cc1S(=O)(=O)NC1CCS(=O)(=O)C1 (configuration not stated) ?
ALDH1A1 inh: 7%

How did Cc1onc(-c2c(F)cccc2Cl)c1C(=O)Nc1cccc(S(=O)(=O)NCc2ccco2)c1 do in these assays?
ALDH1A1 inh: -8%

How did CC1(C)C(=O)C2(CCCCC2)C(=O)OC1c1cccn1-c1ccc([N+](=O)[O-])cc1 (configuration not stated) do in these assays?
PNC inhibitor: -87*; HPGD block: -7%; ALDH1A1 inh: 5%

How did CCOc1ccccc1Cn1c(=O)sc2ccccc21 do in these assays?
ALDH1A1 inh: -1%

Results for CCCCC1(CC(=O)OC)C(=O)N(c2ccccc2)N(c2ccccc2)C1=O ?
PNC inhibitor: inconclusive; HPGD block: -2%; ALDH1A1 inh: 6%

How did COc1c(O)cc(O)cc1O do in these assays?
HPGD block: -7%; ALDH1A1 inh: 5%

Results for Oc1c(C=NCc2ccc(F)cc2)[nH]c2ccc(Br)c(Cl)c12 ?
PNC inhibitor: -28; HPGD block: inconclusive; ALDH1A1 inh: 4.5µM*

How did CC(C)(C)OC(=O)NCCCC[C@H](NC(=O)c1nc[nH]c1C(=O)NC(c1ccccc1)c1ccccc1)C(=O)OC(C)(C)C do in these assays?
ALDH1A1 inh: 2.8µM*

How did COC(=O)NC(CC(C)=O)c1cccc(F)c1 (configuration not stated) do in these assays?
ALDH1A1 inh: 5%[13.5 µM]

How did Cc1cc2n(n1)C(c1ccccc1)CC(c1ccc(Br)cc1)=N2 (configuration not stated) do in these assays?
PNC inhibitor: inconclusive; HPGD block: -16%; ALDH1A1 inh: inconclusive

How did O=C(CSCc1ccco1)c1ccc(Cl)s1 do in these assays?
PNC inhibitor: -8; HPGD block: 20µM*; ALDH1A1 inh: inconclusive

How did CCC(C)(NC=O)C(=O)Nc1c(C)cccc1C (configuration not stated) do in these assays?
ALDH1A1 inh: -4%

What do the screens show for `O=C(NC1CCCCC1)NC1CCN(S(=O)(=O)Cc2ccccc2)CC1`?
PNC inhibitor: -10; HPGD block: 2%; ALDH1A1 inh: 4%

How did CC(=O)c1ccc(NC(=O)C(C)OC(=O)c2ccc(NS(=O)(=O)c3ccc(F)c(F)c3)cc2)cc1 (configuration not stated) do in these assays?
PNC inhibitor: -100*; HPGD block: -11%; ALDH1A1 inh: -11%

How did CC1CCCCN1C(=O)CSc1nnc(Cc2ccccc2)n1C (configuration not stated) do in these assays?
PNC inhibitor: -100*; HPGD block: -14%; ALDH1A1 inh: 1%

Results for NC1=NC(=O)/C(=C/c2cn(CCC(=O)O)nc2-c2ccc(Cl)cc2)S1 ?
PNC inhibitor: 4; HPGD block: 13µM*; ALDH1A1 inh: 25%

What do the screens show for `CSc1nc2ccsc2c(=O)n1-c1ccccn1`?
ALDH1A1 inh: 6%

What do the screens show for `CC(C)CCNC(=O)C12CN(Cc3ccccc3)CC1C(c1ccc([N+](=O)[O-])cc1)=NO2` (configuration not stated)?
PNC inhibitor: inconclusive; HPGD block: -22%; ALDH1A1 inh: 2.8µM*

What do the screens show for `NC(=O)c1ccc(NC(=O)C2CCCO2)cc1` (configuration not stated)?
PNC inhibitor: -12; HPGD block: inconclusive; ALDH1A1 inh: -8%

Results for COc1ccc(/C=C2\N=C(SC)NC2=O)cc1 ?
PNC inhibitor: -18; HPGD block: 22µM*; ALDH1A1 inh: -8%

How did COC(=O)[C@H](Cc1ccccc1)NC(=O)O[C@H]1C(=O)c2ccc(OC)cc2O[C@@H]1c1ccc2c(c1)OCO2 do in these assays?
PNC inhibitor: 6; HPGD block: -3%; ALDH1A1 inh: 0%

Results for CC(C)(C)NC(=O)CSc1nncn1NCc1cccc2ccccc12 ?
PNC inhibitor: 44; HPGD block: 0%; ALDH1A1 inh: 16%

How did COc1ccc(C2N(c3ccccn3)C(=O)C3CCCN32)c(OC)c1 (configuration not stated) do in these assays?
PNC inhibitor: 20; HPGD block: -5%; ALDH1A1 inh: -11%

How did CC(C)[C@H](NS(=O)(=O)c1cccc(Cl)c1)C(=O)OCC(=O)N1CCN(c2ccccc2)CC1 do in these assays?
PNC inhibitor: -28; HPGD block: -9%; ALDH1A1 inh: 2.5µM*

What do the screens show for `CCC/C=C(\CCC)C(NC(=O)c1ccc(C(F)(F)F)cc1)c1ccc(C(F)(F)F)cc1` (configuration not stated)?
HPGD block: -3%; ALDH1A1 inh: -2%

What do the screens show for `c1ccc2sc(SCN(C3CCCCC3)C3CCCCC3)nc2c1`?
HPGD block: -12%; ALDH1A1 inh: -19%[13.5 µM]

How did CCCCCNCCCCC do in these assays?
HPGD block: -4%; ALDH1A1 inh: inconclusive

How did COc1ccc(Oc2ncc3nc(-c4cccs4)c(=O)n(Cc4cccc(OC)c4)c3n2)cc1 do in these assays?
HPGD block: -16%; ALDH1A1 inh: inconclusive

What do the screens show for `O=C1CC(c2ccccc2)CC(O)=C1C=NCc1ccccc1` (configuration not stated)?
PNC inhibitor: 60; HPGD block: -4%; ALDH1A1 inh: 8%

Results for CCN1CCN(C(=O)C(=O)c2c(C)[nH]c3ccccc23)CC1 ?
ALDH1A1 inh: 8%
